Counter-ions that a name gives are not always drawn.
What follows are molecules tested on Haemophilus parainfluenzae (assay: growth AUC normalised to DMSO control (fraction of control); higher = less growth inhibition, active = hit call of the paper). Conditions: 20 µM;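 active = AUC significantly below DMSO controls by Student t-fit with adjusted P under 0.01; inactive = not significantly reduced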.
Procedure, shortened: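 Pathogens were passaged twice under anaerobic conditions, then inoculated into pre-reduced mGAM plates at a starting OD578 of 0.01, with compound at 20 μM and 1% DMSO, and sealed with breathable membranes. For Haemophilus parainfluenzae, the medium was supplemented with hemin and NAD. OD578 was read every hour for 24 h in three biological replicates. Growth-curve AUC was calculated by the trapezoidal rule up to the exponential-to-stationary transition and normalised to DMSO controls on the same plate.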
`CN(C)CCOC(C)(c1ccccc1)c1ccccn1` (stereo not drawn) [Doxylamine succinate] was tested, and the “growth AUC normalised to DMSO control” value was 0.989 (inactive). `CC(C)c1c(C(=O)Nc2ccccc2)c(-c2ccccc2)c(-c2ccc(F)cc2)n1CC[C@@H](O)C[C@@H](O)CC(=O)O` [Atorvastatin] was tested, and the “growth AUC normalised to DMSO control” value was 0.996 (inactive). `O=C(CCNNC(=O)c1ccncc1)NCc1ccccc1` [Nialamide] was tested, and the “growth AUC normalised to DMSO control” value was 1.01 (inactive). For `OCCOCCN1CCN(C2=Nc3ccccc3Sc3ccccc32)CC1` [Quetiapine hemifumarate], the “growth AUC normalised to DMSO control” value was 0.997 (inactive). For `COc1ccc2c(c1)c(CC(=O)OCC(=O)O)c(C)n2C(=O)c1ccc(Cl)cc1` [Acemetacin], the “growth AUC normalised to DMSO control” value was 0.988 (inactive). For `CCC(C)(CN(C)C)OC(=O)c1ccccc1` (stereo not drawn) [Amyleine hydrochloride], the “growth AUC normalised to DMSO control” value was 1.01 (inactive). `CC(C)NCC(O)c1ccc(O)c(O)c1` (single isomer, unassigned; (-)) [(-) Isoproterenol hydrochloride] was tested, and the “growth AUC normalised to DMSO control” value was 1.03 (inactive). In the case of `CN(C)CCOC1=Cc2ccccc2Sc2ccc(Cl)cc21` [Zotepine], the “growth AUC normalised to DMSO control” value is reported as 0.891 (inactive). With `CCCOc1cc(N)ccc1C(=O)OCCN(CC)CC` [Propoxycaine hydrochloride] the “growth AUC normalised to DMSO control” value was 1.04 (inactive). `Cc1ncc([N+](=O)[O-])n1CC(O)CCl` (stereo not drawn) [Ornidazole] was tested, and the “growth AUC normalised to DMSO control” value was 1 (inactive). For `CCN(Cc1ccncc1)C(=O)C(CO)c1ccccc1` (stereo not drawn) [Tropicamide], the “growth AUC normalised to DMSO control” value was 0.816 (inactive). In the case of `C[C@]12CCC(=O)C=C1CC[C@@H]1[C@@H]2C(=O)C[C@@]2(C)[C@H]1CC[C@]2(O)C(=O)CO` [Cortisone], the “growth AUC normalised to DMSO control” value is reported as 0.971 (inactive). For `Cc1cc(C(=O)NNCc2ccccc2)no1` [Isocarboxazid], the “growth AUC normalised to DMSO control” value was 1.06 (inactive). For `Cc1ccc(C)c(OCCCC(C)(C)C(=O)O)c1` [Gemfibrozil], the “growth AUC normalised to DMSO control” value was 0.971 (inactive). For `Clc1cccc(Cl)c1NC1=NCCN1` [Clonidine hydrochloride], the “growth AUC normalised to DMSO control” value was 0.978 (inactive). `Cc1ncc([N+](=O)[O-])n1CC(C)O` (stereo not drawn) [Secnidazole] was tested, and the “growth AUC normalised to DMSO control” value was 0.937 (inactive). `CO[C@H]1C[C@H](O[C@H]2[C@H](C)[C@@H](O[C@@H]3O[C@H](C)C[C@H](N(C)C)[C@H]3OC(C)=O)[C@@H](C)C[C@@]3(CO3)C(=O)[C@H](C)[C@@H](OC(C)=O)[C@@H](C)[C@@H](C)OC(=O)[C@@H]2C)O[C@@H](C)[C@@H]1OC(C)=O` [Troleandomycin] was tested, and the “growth AUC normalised to DMSO control” value was 0.921 (inactive). `CC(Oc1ccccc1)C(=O)N[C@@H]1C(=O)N2[C@@H]1SC(C)(C)[C@@H]2C(=O)O` (stereo partly drawn) [Phenethicillin potassium salt] was tested, and the “growth AUC normalised to DMSO control” value was 0.59 (active). `CN1CCCN=C1/C=C/c1cccc(O)c1` [Oxantel pamoate] was tested, and the “growth AUC normalised to DMSO control” value was 0.916 (inactive). In the case of `CCN(CCO)CCCC(C)Nc1ccnc2cc(Cl)ccc12` (stereo not drawn) [Hydroxychloroquine sulfate], the “growth AUC normalised to DMSO control” value is reported as 1 (inactive). With `Cc1ccc(-c2cc(C(F)(F)F)nn2-c2ccc(S(N)(=O)=O)cc2)cc1` [Celecoxib] the “growth AUC normalised to DMSO control” value was 0.85 (inactive). In the case of `CC(=O)N(CC(C)C(=O)O)c1c(I)cc(I)c(N)c1I` (stereo not drawn) [Iocetamic acid], the “growth AUC normalised to DMSO control” value is reported as 0.965 (inactive). For `O=C(CCCN1CCC(O)(c2ccc(Cl)cc2)CC1)c1ccc(F)cc1` [Haloperidol], the “growth AUC normalised to DMSO control” value was 0.951 (inactive). With `CC[C@@H]1C(=O)OC[C@@H]1Cc1cncn1C` [Pilocarpine nitrate] the “growth AUC normalised to DMSO control” value was 0.981 (inactive). For `Cc1onc(-c2c(Cl)cccc2Cl)c1C(=O)N[C@@H]1C(=O)N2[C@@H]1SC(C)(C)[C@@H]2C(=O)O` [Dicloxacillin sodium salt hydrate], the “growth AUC normalised to DMSO control” value was 0.893 (inactive). For `CCCCC(O)c1ccccc1` (stereo not drawn) [Fenipentol], the “growth AUC normalised to DMSO control” value was 0.989 (inactive). `c1cnc(N2CCN(Cc3ccc4c(c3)OCO4)CC2)nc1` [Piribedil] was tested, and the “growth AUC normalised to DMSO control” value was 1.02 (inactive). In the case of `Clc1ccccc1C(c1ccccc1)(c1ccccc1)n1ccnc1` [Clotrimazole], the “growth AUC normalised to DMSO control” value is reported as 0.968 (inactive). For `Oc1ncnc2[nH]ncc12` [Allopurinol], the “growth AUC normalised to DMSO control” value was 1.01 (inactive). For `C[C@H](CCC(=O)O)[C@H]1CC[C@H]2[C@@H]3C(=O)C[C@@H]4CC(=O)CC[C@]4(C)[C@H]3CC(=O)[C@]12C` [Dehydrocholic acid], the “growth AUC normalised to DMSO control” value was 0.972 (inactive). In the case of `Cc1cc2cc3c(C)cc(=O)oc3c(C)c2o1` [Trioxsalen], the “growth AUC normalised to DMSO control” value is reported as 1.02 (inactive). For `O=C(CCCCCCC(=O)Nc1ccccc1)NO` [Vorinostat], the “growth AUC normalised to DMSO control” value was 1.07 (inactive). In the case of `O=C1NCN(c2ccccc2)C12CCN(CCCC(c1ccc(F)cc1)c1ccc(F)cc1)CC2` [Fluspirilene], the “growth AUC normalised to DMSO control” value is reported as 1.05 (inactive). `CC[C@H]1OC(=O)[C@H](C)[C@@H](O[C@H]2C[C@@](C)(OC)[C@@H](O)[C@H](C)O2)[C@H](C)[C@@H](O[C@@H]2O[C@H](C)C[C@H](N(C)C)[C@H]2O)[C@](C)(O)C[C@@H](C)C(=O)[C@H](C)[C@@H](O)[C@]1(C)O` [Erythromycin] was tested, and the “growth AUC normalised to DMSO control” value was 0.028 (active). For `CC1=C(C(=O)O)N2C(=O)[C@@H](NC(=O)[C@H](N)c3ccc(O)cc3)[C@H]2SC1` [Cefadroxil], the “growth AUC normalised to DMSO control” value was 0.949 (inactive). In the case of `CC(C)(S)C(N)C(=O)O` (racemic) [D,L-Penicillamine], the “growth AUC normalised to DMSO control” value is reported as 0.981 (inactive). In the case of `Nc1nc2c(ncn2COCCO)c(=O)[nH]1` [Acyclovir], the “growth AUC normalised to DMSO control” value is reported as 1.01 (inactive). `CC(C)(Oc1ccc(Cl)cc1)C(=O)O` [Clofibric acid] was tested, and the “growth AUC normalised to DMSO control” value was 0.908 (inactive).

Source: the supplement of paper PMC12350171
